Assay results as given in the supplement of paper PMC10338343.
± gives the standard deviation.

Experiments:
[1] = test system: MILI (PIWIL2) piRISC loaded with piRNA #1 (26 nt); experiment: pre-steady-state target cleavage rate (min^-1); guide: piRNA #1 5'p-UGAGGUAGUAGGUUGUAUAGUAUCCA; higher = faster piRNA-guided slicing of the target; conditions: auxiliary factor: 500 nM mouse GTSF1
How it was run: (§1)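 In Cleave-'n-Seq, a transcribed, DNA-blocked target RNA library (0.1 nM) was combined with 1 nM active affinity-purified piRISC bearing one synthetic guide, with or without 500 nM GTSF1 partner protein. Reactions ran in HEPES–potassium acetate buffer at 33 °C for 0–8 or 0–960 min. Uncleaved targets were sequenced and normalised to depth and to weakly complementary targets, three trials were pooled, and k3 was capped at 0.0001 min^-1. The pre-steady-state cleavage rate was obtained by fitting a burst-and-steady-state model.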

[2] = test system: EfPiwi piRISC loaded with piRNA #1 (26 nt); experiment: pre-steady-state target cleavage rate (min^-1); auxiliary factor: 500 nM Ephydatia muelleri Gtsf1; guide: piRNA #1 5'p-UGAGGUAGUAGGUUGUAUAGUAUCCA; MIWI and MILI are mouse PIWI proteins and EfPiwi is from a freshwater sponge; tags in brackets are library labels; higher = faster piRNA-guided slicing of the target
How it was run: as §1

Sequence	pre-steady-state target cleavage rate [1]	pre-steady-state target cleavage rate [2]
GGAGACGAUACUAUACAACCUACGUACCUCA	0.108 ± 0.013	0.00418 ± 0.0019
GGAGUAGGAUACUAUACAACCUACUACCUCA	0.145 ± 0.016	0.0546 ± 0.019
GGAGACCUAUCUUUACAACCUACUACCUCA	0.063 ± 0.0089	0.0058 ± 0.0037
GGAGACGAUACUAUACAACGAACUACCUCA	0.00414 ± 0.0015	0.00251 ± 0.0024
GGAGAGGAUAGUUUACAACCUACUACCUCA	0.0583 ± 0.0089	0.0061 ± 0.0039
GGAGACGAUACUUUACAUCCUACUACCUCA	0.257 ± 0.016	0.00465 ± 0.0027
GGAGACGAUACUAUACAACGUACUACGUCA	0.00557 ± 0.0029	0.00379 ± 0.0014
GGAGUGGUUUCUAUACAACCUACUACCUCA	0.148 ± 0.0079	0.00603 ± 0.0034
GGAGACGAUACUUUACAACCUAGUACCUCA	0.0601 ± 0.017	0.00252 ± 0.0017
GGAGUGGAUACUAUACAACCUACGACCUCA	0.0834 ± 0.0092	0.00416 ± 0.0017
GGAGACGAUACUAUACAACGUACUACCUGA	0.0157 ± 0.0045	0.0041 ± 0.0012
GGAGACGAUACUAUACAUCCUAGUACCUCA	0.0834 ± 0.019	0.0031 ± 0.001
GGAGUCGAUAGUAUACAACCUACUACCUCA	0.154 ± 0.011	0.0054 ± 0.0038
GGAGACCUUACUAUACAAGCUACUACCUCA	0.225 ± 0.015	0.00386 ± 0.002
GGAGAGGAUACAAUACAUCCUACUACCUCA	0.239 ± 0.021	0.00771 ± 0.0035
GGAGUGGAUACUAUACAACCUAGUACCUCA	0.0508 ± 0.0096	0.00414 ± 0.0012
GGAGACGAUACUAUACUACCUACUACCACA	0.209 ± 0.016	0.00202 ± 0.0018
GGAGACGAUACUAUACAAGCUAGUACCUCA	0.105 ± 0.028	0.00387 ± 0.002
GGAGAGGAUACUAGUACAACCUACUACCUCA	0.079 ± 0.011	0.0114 ± 0.0064
GGAGACGAUACUAUACAACCGACUACCUCA	0.00402 ± 0.0035	0.00284 ± 0.002
GGAGAGGAUACUAAACAACCUACUACCUCA	0.174 ± 0.012	0.00787 ± 0.0036
GGAGACCUUACUAUAUAACCUACUACCUCA	0.124 ± 0.0081	0.00964 ± 0.005

Sequence	pre-steady-state target cleavage rate [1]	pre-steady-state target cleavage rate [2]
GGAGACCUAACUAUACAACCUACUACCUCC [g2:g21:cont:t1C]	0.175 ± 0.03	0.00701 ± 0.0033
GGAGUGGAUACUAAACAUCCUACUACCUCA	0.242 ± 0.013	0.0059 ± 0.0024
GGAGACCUAUGUAUACAACCUACUACCUCCA	0.0928 ± 0.016	0.00535 ± 0.004
GGAGACCUAUGAUCACAACCUACUACCUCA	0.00534 ± 0.0024	0.00429 ± 0.0038
GGAGUGGAAACUAUACAACCUUCUACCUCA	0.00517 ± 0.0028	0.00484 ± 0.0029
GGAGAGGAUACUAUACUACCUUCUACCUCA	0.0158 ± 0.0024	0.00328 ± 0.0026
GGAGACCAUACUAGACAACCUACUACCUCA	0.151 ± 0.014	0.0249 ± 0.01
GGAGUGGAUACUAUGCAACCUACUACCUCA	0.192 ± 0.009	0.09 ± 0.035
GGAGACCUUACUAUACAUCCUAGUACCUCA	0.0856 ± 0.018	0.00256 ± 0.0016
GGAGAGGUUACUAUAGAACCUACUACCUCA	0.157 ± 0.018	0.00277 ± 0.0023
GGAGACCAUACUAUACAACCUACUAACCUCA	0.226 ± 0.019	0.00357 ± 0.0025
GGAGACCUUACUAUACAACCUACUAGCCUCA	0.181 ± 0.018	0.00471 ± 0.0044
GGAGACCAUACUUAACAACCUACUACCUCA	0.134 ± 0.018	0.00395 ± 0.0032
GGAGACCAAACUAUACAUCCUACUACCUCA	0.168 ± 0.034	0.0348 ± 0.013
GGAGAGGAUACUUACAACCUACUACCUCA	0.125 ± 0.012	0.00543 ± 0.0036
GGAGUGGUUACUAUACAACCUACUACGUCA	0.0604 ± 0.011	0.00307 ± 0.0016
GGAGUGGAAACUAUACAACGUACUACCUCA	0.0251 ± 0.0048	0.00364 ± 0.0017
GGAGACCAUUCUAAACAACCUACUACCUCA	0.0936 ± 0.012	0.00894 ± 0.0049
GGAGUGGAAUACUAUACAACCUACUACCUCA	0.165 ± 0.0081	0.122 ± 0.045
GGAGACCAUACUAUACAAGCUAGUACCUCA	0.0775 ± 0.016	0.0032 ± 0.0027
GGAGUGAUACUAUACAACCUACUACCUCA	0.174 ± 0.011	0.186 ± 0.069
GGAGAGGAAAGUAUACAACCUACUACCUCA	0.0417 ± 0.0061	0.00774 ± 0.0044

Sequence	pre-steady-state target cleavage rate [1]	pre-steady-state target cleavage rate [2]
GGAGACCAAAGUAUACAACCUACUACCUCA	0.0438 ± 0.0093	0.0166 ± 0.0082
GGAGAGGAUAGUAUACAACCUACAACCUCA	0.037 ± 0.0093	0.00249 ± 0.0021
GGAGAGGAUACUAUACUACCUACUUCCUCA	0.0617 ± 0.016	0.00269 ± 0.002
GGAGUGCAUACAAUACAACCUACUACCUCA	0.186 ± 0.013	0.0102 ± 0.0044
GGAGUGCAUACUAUACAUCCUACUACCUCA	0.313 ± 0.015	0.0107 ± 0.0041
GGAGACGAUACUAUGCAACCUACUACCUCA	0.21 ± 0.014	0.0141 ± 0.0066
GGAGACCUAACUAUACAACCUAGUUCCUCA	0.00721 ± 0.0051	0.00297 ± 0.0025
GGAGACGAUACGAUACAACCUACUACCUCA	0.193 ± 0.018	0.049 ± 0.019
GGAGAGGAUACUAGACAACCUACUACCUCA	0.118 ± 0.01	0.0121 ± 0.0055
GGAGAGGAUACUAUACAACGUACUACGUCA	0.0115 ± 0.0029	0.00349 ± 0.0018
GGAGACGAUACUAUACAUCCUACUACCUCA	0.289 ± 0.024	0.00772 ± 0.0032
GGAGACCUAUGAAGUACAACCUACUACCUCA	0.00594 ± 0.0028	0.00479 ± 0.0035
GGAGUGGAUAGAAUACAACCUACUACCUCA	0.156 ± 0.014	0.0062 ± 0.0044
GGAGAGGAUACUAUACAACCUAUACCUCA	0.00606 ± 0.0021	0.00469 ± 0.0024
GGAGACCAUCCUAUACAACCUACUACCUCA	0.16 ± 0.03	0.01 ± 0.006
GGAGACCUAACUAUACAACCUACUUCCUCA	0.0606 ± 0.02	0.00336 ± 0.0029
GGAGACGAUUGAAUACAACCUACUACCUCA	0.00898 ± 0.0022	0.00528 ± 0.0043
GGAGAGGAAACUAUACAACCUAGUACCUCA	0.0133 ± 0.0079	0.00323 ± 0.0013
GGAGACGAUACUAUACAAGCUACUACCUCA	0.269 ± 0.016	0.00854 ± 0.0028
GGAGAGGAUACUAUUCAACCUACAACCUCA	0.0909 ± 0.01	0.00238 ± 0.0017
GGAGACCUAACUAUACAACCUACUACGUCA	0.0415 ± 0.014	0.00274 ± 0.0023
